Source: PubChem BioAssay AID588398 (Broad Institute, 2011)
Hit rate of the full screen: of about 1,200 compounds, about 110 (9.2%) were called active. About 8% were inconclusive and are not listed.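 Rule for the calls: active = pathway reporter half-maximal dose under half the control reporter's, or control reporter unaffected while pathway reporter is inhibited; inconclusive = either signal flat at 30 to 70% inhibition or poorly fitted; inactive = the rest.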 Only a sample is shown. Entries with a potency or affinity are not part of this list.

Experiment: LMP1 TES1 pathway selectivity over dsRED control – imaging, HEK293T, dual-color eGFP/dsRED, cherry-picks, selectivity assay for LMP1 NF-kB inhibitor project, dose response (AID 588398)
Settings: 48 h; HEK293T Tet-On dsRED counter-screen channel, at 19.5 µM (top of the series)

Compound | outcome
CC1Cc2ccccc2N1c1ncnc(N)c1[N+](=O)[O-] (centres undefined) | inactive
CCCn1c(C)cc(C(=O)CN2C(=O)c3ccccc3S2(=O)=O)c1C | inactive
COc1cccc(/C=N/Nc2nccnc2Cl)c1O | inactive
COc1ccc(/C=C2\N=C(C)OC2=O)cc1[N+](=O)[O-] | inactive
CCN1CCN(Cc2ccc(NC(=O)c3ccc(C)c(NC(=O)c4cccc(-c5cn[nH]c(=O)c5)c4)c3)cc2C(F)(F)F)CC1 | inactive
Cc1cc(N)nc(=O)n1C1CC(O)C(CO)O1 (centres undefined) | inactive
N/C(=N\OC(=O)c1cccc(Br)c1)c1ccccn1 | inactive
COc1cc(C=C2CCCC(=Cc3ccc(OCC4CO4)c(OC)c3)C2=O)ccc1OCC1CO1 (centres undefined) | inactive
CS(=O)(=O)Nc1ccc(C2=NN(S(C)(=O)=O)C(c3ccccc3)C2)cc1 (centres undefined) | inactive
CCSc1nnc(NC(=O)CCn2c(=O)oc3ccccc32)s1 | inactive
c1nc(NCc2ccc3c(c2)OCO3)c2cc(-c3ccoc3)ccc2n1 | inactive
COc1ccc(N2C3=[N+](CC2(C)O)c2ccccc2CC3)cc1 (centres undefined) | inactive
c1ccc(-n2nnc3c(N4CCOCC4)ncnc32)cc1 | inactive
O=C(NCc1ccco1)C1CC(=O)N(c2cccc(Cl)c2)C1 (centres undefined) | inactive
COCCn1c(SCC(=O)NCc2ccco2)nnc1-c1c[nH]c2ccccc12 | inactive
O=C1CCC(C(=O)N2CCCCCC2)CN1CCc1ccc(Cl)cc1 (centres undefined) | inactive
COc1ccc(NC(=O)/C(C#N)=C/c2cc(C)n(-c3ccc(N4CCOCC4)c([N+](=O)[O-])c3)c2C)cc1 | inactive
CCOC(=O)c1nc(NCc2ccccc2F)c2ccccc2n1 | inactive
CCOC(=O)c1cc(-c2ccccc2)n(CC(=O)Nc2cccc(OC)c2)c1C | inactive
COc1cc(/C=N/NC(=O)c2cc(C34CC5CC(CC(C5)C3)C4)[nH]n2)ccc1O | inactive
COc1cc(/C=C2\SC(=S)N(NC(=O)c3ccncc3)C2=O)ccc1O | inactive
CCOC(=O)c1cn2nc(N3CCCC3)ccc2n1 | inactive
COc1ccc2[nH]c(-c3ccc(C)cc3)cc(=O)c2c1 | inactive

Compound | outcome
Cc1ccc(C(=O)Nc2nnc(SCC(=O)N3CCCc4ccccc43)s2)cc1 | inactive
O=C(C1CC1)N1N=C(c2ccc(Br)cc2)CC1(O)C(F)(F)F (centres undefined) | inactive
COc1ccccc1C(=O)Nc1c[nH]c(=O)[nH]c1=O | inactive
COc1ccccc1OCc1ccc(C(=O)c2ccccc2)cc1 | inactive
COc1ccc(-c2csc(Nc3cccc(C)n3)n2)cc1OC | inactive
CS(=O)(=O)c1ccc(Sc2nc3ccccc3s2)c([N+](=O)[O-])c1 | inactive
O=C(Nc1ncc(Br)s1)C(Cc1ccccc1)n1cccc1 (centres undefined) | inactive
CCOc1ccccc1C(=O)NC1CC2CCCC(C1)N2Cc1nnnn1Cc1ccco1 (centres undefined) | inactive
O=c1cc(C2CCCCC2)[nH]c(=O)[nH]1 | inactive
Cc1ccc(-c2nc3cccnc3o2)cc1NC(=O)COc1ccc(C(C)(C)C)cc1 | inactive
CNC(=S)N1N=C(c2cccs2)CC1c1ccc(F)cc1 (centres undefined) | inactive
S=C(N/N=C/c1ccc2ncccc2c1)Nc1cccnc1 | inactive
Oc1ccc(C=NNC(=S)Nc2ccccc2)nc1 | inactive
Cn1cc(S(=O)(=O)N2CCN(C(=O)c3ccco3)CC2)c(=O)n(C)c1=O | inactive
Cn1cccc1C(=O)OCC(=O)Nc1ccc2c(c1)OCO2 | inactive
Cc1cc(C)nc(SCC(=O)OCN2C(=O)c3ccccc3C2=O)n1 | inactive
O=C(Nc1ccc(N2CCOCC2)cc1)c1cnccn1 | inactive
Cc1ccccc1C(=O)N1CCN(c2ccc(NC(=O)c3ccco3)cc2Cl)CC1 | inactive
O=C(CCCOc1ccccc1)N1CCN(c2ccccc2)CC1 | inactive
N#CC(C#N)c1ccnc2ccccc12 | inactive
COc1ccc(NC(=O)C[C@H]2C(=O)N(CCc3ccccc3)C[C@@H]2c2ccc(OC)cc2)cc1 | inactive
COc1cc(OC)cc(-c2c(C#Cc3ccsc3)c3cc(-c4cc(OC)c(OC)c(OC)c4)ccc3n2C)c1 | inactive
COc1cccc(N=Nc2ccc(O)c3ncccc23)c1 | inactive

Compound | outcome
COc1cccc(C2Nc3ccc4ccccc4c3C3=C2C(=O)CC(C)(C)C3)c1OCC(=O)O (centres undefined) | inactive
COc1ccc(-n2c(C)c([N+](=O)[O-])c3ccc(O)c(CN(C)C)c32)cc1 | inactive
COc1ccc(/C=C2\SC(=O)N(CCCC(=O)Nc3ccc(C(=O)O)cc3)C2=O)cc1 | inactive
O=C(Nc1ccc2c(c1)OCCO2)c1ccccn1 | inactive
Cc1ccc(C(=O)Nc2ccc3c(c2)OCCO3)c(Cl)c1 | inactive
CCc1nc(SCC(=O)c2ccc3c(c2)OCCO3)c2ccccc2n1 | inactive
Cc1ccc(C(=O)Nc2ccc3c(c2)OCCO3)cc1 | inactive
O=C(CCCN1C(=O)[C@H]2CC=CC[C@H]2C1=O)NCc1nc(-c2ccc(Cl)cc2)no1 | inactive
CC1(C)CC(=O)C(CC2=C(O)CC(C)(C)CC2=O)=C(O)C1 | inactive
CC(C)CC1C(=O)N(Cc2cn(CC3CCCCC3)nn2)CCS(=O)(=O)N1Cc1ccc(-c2ccc(F)nc2)cc1 (centres undefined) | inactive
Cc1cc(=O)[nH]c(N=N/C(=N/Nc2ccccc2C)c2ccccc2)n1 | inactive
COC(=O)c1ccccc1NC(=O)CSc1nnnn1C | inactive
COc1ccc(S(=O)(=O)NCC(c2cccnc2)N2CCN(c3ccc(F)cc3)CC2)cc1C (centres undefined) | inactive
O=C(CCNc1cccc(F)c1)c1cc2ccccc2o1 | inactive
NC(=O)c1sc2nccc(Nc3ccccc3)c2c1N | inactive
Cc1nn(-c2ccccc2)c(Cl)c1C1C(C#N)=C(N)Oc2n[nH]c(C)c21 (centres undefined) | inactive
O=S(=O)(c1ccc2c(c1)C(=NO)c1cc(S(=O)(=O)N3CCCCC3)ccc1-2)N1CCCCC1 | inactive
COc1ccc(S(=O)(=O)N2CCOCC2)cc1NC(=O)COC(=O)CCS(=O)(=O)c1ccc(C)cc1 | inactive
Oc1ccc2ccccc2c1N=Nc1ccccn1 | inactive
c1ccc(C(=NNc2nc3ccccc3s2)c2ccccn2)cc1 | inactive
CCOC(=O)c1sc(NC(=O)CNCc2ccccn2)c(C(=O)OCC)c1C | inactive
Oc1c(N=NC(=S)Nc2ccccc2F)c2ccccc2n1Cc1ccccc1 | inactive
COc1ccc(OCc2cccc(C(=O)NN)c2)cc1 | inactive
